This note sets out measurements from PubChem BioAssay AID1053188 (Broad Institute, 2014).

“And” between values parts separate entries of the source, which are not always exact repeats. Equal entries are not always repeated. About 780 (0.94%) of roughly 83,000 compounds were called active.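 How the source made its calls: active means mean inhibition of at least 50% with a set share of replicates also reaching that level; inconclusive means no clear call, values can overlap the other calls; inactive means the rest.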 The full list was thinned out, with actives kept by preference. A structure can be active in one record and inactive in another.

A short description of the test: CD40 pathway blockade in BL2 B cells – cell-based, luciferase reporter, single point, primary screen (AID 1053188).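 Further: 0% = neutral control wells and 100% = IKK inhibitor VII at 50 µM.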 The following applies: BL2 NF-kB luciferase reporter, CD40L-induced, 4 h, stronger effect = higher value; at 10 µM unless noted.
By inhibition is commonly meant the relative decrease from the control value, in per cent. For the compound `CCCN1[C@H](CO)[C@H](c2ccc(C#CC3CCCCC3)cc2)[C@@H]1CNC(=O)C1CC1`, the inhibition was -8.21% [at 25 µM] (inactive).

As to `CC(OC(=O)C1CC(=O)N(Cc2ccccc2)C1)C(=O)Nc1ccccc1[N+](=O)[O-]` (stereo unspecified), the inhibition is 7.76% (inactive).

On to `O=C(Nc1ccc2c(c1)OCCO2)C1CCCN(c2ncccn2)C1` (stereo unspecified), for which the inhibition was -6.73% (inactive).

With `O=C(NCCc1ccc(F)cc1)c1ccc(S(=O)(=O)N2CCCCC2)cc1`, the inhibition was -1.19% (inactive).

Turning to `C[C@H]1CN([C@@H](C)CO)C(=O)c2cc(C#CC3(O)CCCC3)cnc2O[C@@H]1CN(C)C(=O)Cc1ccccc1`, the inhibition is -19.3% [at 25 µM] (inactive).

Regarding `CN(Cc1cccc2ncccc12)C(=O)CC1C(=O)NCCN1Cc1ccc(F)cc1` (stereo unspecified), the inhibition is -2.82% (inactive).

In the case of `COc1ccc2c(c1)c1ncn(Cc3ccccn3)c(=O)c1n2C`, the inhibition is 56.2% (active).

As for `CCc1nnc(NC(=O)c2cccc(S(=O)(=O)N(C)c3ccc(OC)cc3)c2)s1`, the inhibition was 2.59% (inactive).

For `Cc1nnc(CN(C)Cc2cn[nH]c2-c2ccc(-c3ccccc3)cc2)o1`, the inhibition is -39% (inactive).

As for `CCOc1cc(C(=O)N(Cc2ccccc2)c2ccc(C)cc2)ccc1OCC(=O)N1CCOCC1`, the inhibition was -0.92% (inactive).

For `COc1cccc(CNCCc2c[nH]c3ccccc23)c1OCc1ccccc1F`, the inhibition was 70.6% (active).

On to `COC(=O)c1sc(NC(=O)COC(=O)C2CCC2)c(C(=O)OC)c1C`, for which the inhibition was 2.99% (inactive).

Consider `CCCN(CC(=O)Nc1ccccc1C)C(=O)c1ccc(OCC(=O)N2CCOCC2)c(OCC)c1`, for which the inhibition is 23.3% (active).

Regarding `CCN1CCN(c2ccc(S(=O)(=O)N3CCCCC3)cc2NC(=O)c2cccc(NC(C)=O)c2)CC1`, the inhibition was 1.54% (inactive).

In the case of `CSCCC(NC(=O)c1ccco1)C(=O)NCCc1ccc(F)cc1` (stereo unspecified), the inhibition is 0.567% (inactive).

On to `COc1ccc(C(=O)COC(=O)c2nn(C)c(=O)c3ccccc23)c(OC)c1`, for which the inhibition was 4.47% (inactive).

Consider `Cc1cc(C(=O)OC(C)C(=O)NC2CCCCC2C)c(C)o1` (stereo unspecified), for which the inhibition was 16.2% (inactive).

As for `COC(=O)C1=C(N)Oc2c(oc(CO)cc2=O)C1c1c(F)cccc1Cl` (stereo unspecified), the inhibition was 1.5% (inactive).

For `Cc1ccc(CNC(=O)COC(=O)C2CCC2)cc1`, the inhibition is -4.82% (inactive).

For `CC(C)NC(=O)N(C)C[C@H]1Oc2ccc(N(C)C)cc2CC(=O)N(C)C[C@@H]1C`, the inhibition was 6.49% (inactive).

For `CS(=O)(=O)N1C[C@@H]2C(c3ccccc3)[C@H](C1)N2CC(F)(F)F` (stereo partly specified), the inhibition was 8.84% (inactive) and 23.5% (inactive).

Consider `CC1CCCC(NC(=O)c2cc(S(=O)(=O)N3CCCCC3)ccc2Cl)C1C` (stereo unspecified), for which the inhibition was 6.89% (inactive).

As to `COC(=O)CCNc1ccc2c(c1)OCCO2`, the inhibition is 49.8% (active).

Regarding `CCOC(=O)c1ccc[n+](CC(=O)Nc2ccccc2OC(F)F)c1`, the inhibition was -5.94% (inactive).

Turning to `N#C[C@@H]1[C@H](c2ccc(C#Cc3ccccc3F)cc2)[C@H](CO)N1C(=O)C1CCCCC1`, the inhibition is 6.32% (inactive).

As to `CCC(=O)Nc1nnc(S(=O)(=O)N2CCCc3ccccc32)s1`, the inhibition is 5.48% (inactive).

With `CCOC(=O)C(CC)/C(C)=N\NC(=O)c1cccc(C)c1` (stereo unspecified), the inhibition is -2.97% (inactive).

For the compound `COc1ccc2c(c1)c(=Cc1ccc(N(C)C)cc1)c1cc(-c3ccccc3)[n+](C)n12`, the inhibition was 104% (active).

In the case of `O=C(NCC1CCCO1)c1cc2c(s1)CCCC2` (stereo unspecified), the inhibition is -65.3% (inactive).

On to `CC(C)(C)NC(=O)NC(=O)COC(=O)Cc1ccc(Cl)cc1Cl`, for which the inhibition is 15.3% (inactive).

As to `CC(=O)Oc1ccc(-c2cccc(C(=O)N3CCCCC3)c2)cc1`, the inhibition is -16.5% (inactive).

As to `O=C([C@@H]1[C@@H](CO)[C@@H]2Cn3c(ccc(C4=CCCCC4)c3=O)[C@H]1N2Cc1nccs1)N1CCCCC1`, the inhibition was -4.97% [at 25 µM] (inactive).

`CC(C)N(Cc1nnc(-c2ccc(Cl)cc2)o1)C(=O)C1=COCCO1`: the inhibition is 3.68% (inactive).

On to `Cc1cc(C(=O)COC(=O)CNC(=O)c2ccc(F)cc2)c(C)n1Cc1ccco1`, for which the inhibition was 29.3% (inactive).

As for `O=C1C(Cl)=C(Oc2ccccc2)C(=O)c2ccccc21`, the inhibition was 100% (active).

For the compound `COc1ccc2c(C)cc(SCC(=O)NCC3CCCO3)nc2c1` (stereo unspecified), the inhibition was 1.77% (inactive).

Take `C/C=C/c1ccc(C2[C@H]3CNC[C@@H]2N3Cc2cccc(OC)c2)cc1` (stereo partly specified): the inhibition was -2.62% (inactive) and -20.4% (active).

As for `O=C(NCCCN1CCCC1=O)c1ccc(S(=O)(=O)Nc2ccccc2)cc1`, the inhibition is 4.15% (inactive).

Turning to `CCCn1c(N)c(C(=O)CSc2nc3ccccc3c(=O)n2-c2ccc(OC)cc2)c(=O)[nH]c1=O`, the inhibition was -0.2% (inactive).

Turning to `C=C(C)C[C@H]1CCn2cc(nn2)COCCNC1=O`, the inhibition was 4.24% [at 25 µM] (inactive).

On to `O=C(NCC1CCCO1)c1ccc(S(=O)(=O)Nc2ccc(F)cc2)cc1` (stereo unspecified), for which the inhibition is 7.17% (inactive).

`O=C(Nc1cccc(C(F)(F)F)c1)c1cnccn1`: the inhibition is -0.813% (inactive).

For `NC(=O)COC(=O)c1sc2cc(F)ccc2c1Cl`, the inhibition is -6.93% (inactive).

Take `CCCCC(=O)Nc1ccc2c(c1)OCCO2`: the inhibition is -54.6% (inactive).

Take `N#C[C@@H]1N[C@H](CO)[C@@H]1c1ccc(/C=C/c2ccccc2)cc1`: the inhibition was -33.7% [at 25 µM] (inactive).

Consider `Cc1ccc(S(=O)(=O)NCCC(=O)NCc2ccc(Cl)cc2)cc1C`, for which the inhibition is 0.373% (inactive).

On to `CCOC(=O)C1(C)NC(c2ccco2)C2C(=O)N(c3ccccc3)C(=O)C21` (stereo unspecified), for which the inhibition was -6.84% (inactive).

Regarding `CCOC(=O)C1(Cc2cccc(OC)c2)CCN(Cc2csc(C(C)=O)c2)CC1`, the inhibition is 21.6% (inactive).

Consider `Cc1ccnc(Nc2nc3ccccc3s2)n1`, for which the inhibition was -62.3% (inactive).

As to `COc1ccc(C#Cc2ccc([C@@H]3[C@@H](CO)N4CCCCN(C(=O)c5ccncc5)C[C@@H]34)cc2)cc1`, the inhibition was -18.8% [at 25 µM] (inactive).

For the compound `Cc1cc2ccccc2n1CCC(=O)O`, the inhibition was 4.73% (inactive).

As for `O=C(Nc1cccc(-c2cscn2)c1)C1CCN(Cc2ccsc2)CC1`, the inhibition was -0.734% (inactive).

As for `CCN1CC(CN(C)Cc2nc(-c3ccc(Cl)cc3)no2)CC1=O` (stereo unspecified), the inhibition was 2.41% (inactive).

Turning to `Cn1cnc(S(=O)(=O)N2C[C@@H]3N[C@H](C2)C3c2ccc(/C=C/c3ccccc3)cc2)c1` (stereo partly specified), the inhibition is -5.55% (inactive) and 3.57% (inactive).

On to `N#C[C@H]1[C@@H](c2ccc(C#CC3CCCC3)cc2)[C@H](CO)N1C(=O)Nc1ccc(F)cc1`, for which the inhibition is 12% (inactive).

Take `COc1ccc(C#Cc2ccc([C@H]3[C@@H](CO)N4CCCCN(S(=O)(=O)c5cn(C)cn5)C[C@H]34)cc2)cc1`: the inhibition was 66.3% [at 25 µM] (active).

Turning to `CN(CCOc1ccccc1)C(=O)c1cc(-c2ccco2)nc2ccccc12`, the inhibition was 9.58% (inactive).

As to `O=C(Nc1nnc(C2CC2)s1)c1ccccn1`, the inhibition is 12.5% (inactive).

Regarding `CCC(=O)N1CC2(CCN(Cc3ccc(Cl)cc3)CC2)c2c(n(C)c3cc(OC)ccc23)[C@@H]1CO`, the inhibition is 4.53% [at 25 µM] (inactive).

For `CS(=O)(=O)N1[C@H](C#N)[C@H](c2ccc(C#CC3CCCC3)cc2)[C@H]1CO`, the inhibition is -13.6% [at 25 µM] (inactive).

In the case of `Cc1ccc(S(=O)(=O)N2CCN(C(=O)COC(=O)CNC(=O)c3ccc(C(C)(C)C)cc3)CC2)c(C)c1`, the inhibition is -31.5% (inactive).

With `CCN(Cc1ccccc1)S(=O)(=O)c1cc2c3c(c1)CCN3C(=O)CC2`, the inhibition is 12.8% (inactive).

With `COc1ccc2c3c(n(C)c2c1)[C@H](CO)N(C(C)=O)CC31CN(Cc2ccc(Cl)cc2)C1`, the inhibition was 68% [at 25 µM] (active).

For the compound `NC(c1ccccc1)c1csc(NC(=O)Nc2cccc(C(F)(F)F)c2)n1` (stereo unspecified), the inhibition is 75% (active).

Turning to `NC(N)=N/N=C/c1ccc(OCc2ccc(Cl)cc2Cl)cc1`, the inhibition was 83.8% (active).

Regarding `CCc1noc(C)c1C(=O)N1CCN(S(=O)(=O)c2cccc(C(F)(F)F)c2)CC1`, the inhibition is 1.62% (inactive).

`CN(CC(=O)Nc1ccc(OC(F)(F)F)cc1)C(=O)C1CCC1`: the inhibition was -5.45% (inactive).

As for `N#C[C@@H]1[C@H](c2ccccc2)[C@H](CO)N1C(=O)CN1CCOCC1`, the inhibition was -6.4% [at 25 µM] (inactive).

As to `CCc1ccc(C(=O)C(C)OC(=O)CN2C(=O)NC3(CCCC3)C2=O)cc1` (stereo unspecified), the inhibition was -8.47% (inactive).

In the case of `Cc1noc(C)c1S(=O)(=O)Nc1ccc2c(c1)C(=O)N([C@@H](C)CO)C[C@H](C)[C@@H](CN(C)C(=O)Nc1cccc3ccccc13)OCCCC[C@H](C)O2`, the inhibition is 48% [at 25 µM] (active).

As for `N#C[C@@H]1[C@@H](c2ccc(C#Cc3cccc(F)c3)cc2)[C@H](CO)N1C(=O)C1CCOCC1`, the inhibition was -15.7% [at 25 µM] (inactive).

For `c1c2c(cc3sc(N4CCCCC4)nc13)OCCO2`, the inhibition is 99.7% (active).

Consider `COc1ccc2ccccc2c1CNc1nnnn1C`, for which the inhibition was -1.14% (inactive).

With `Cc1nc2cc3c(cc2s1)OCO3`, the inhibition was 3.54% (inactive).

For the compound `Cc1cnc(NC(=O)c2ccccn2)s1`, the inhibition was 48.8% (active).

As for `N/C(=N\OC(=O)c1ccc([N+](=O)[O-])cc1)c1ccccn1`, the inhibition was 68.1% (active).

As for `O=C(Nc1ccccc1)c1nnsc1S(=O)(=O)c1ccc(Cl)cc1`, the inhibition was 96.6% (active).

Take `Cc1ccc(S(=O)(=O)N(C)CC(=O)NCCc2c[nH]c3ccccc23)cc1`: the inhibition is 12.5% (inactive).

With `O=C(Nc1ccc(N2CCOCC2)cc1)c1cccc(S(=O)(=O)N2CCOCC2)c1`, the inhibition is 14.5% (inactive).

Regarding `COc1ccccc1C(=O)NNC(=O)c1ccc(NC(=O)c2ccccc2)cc1`, the inhibition was 11.1% (inactive).

In the case of `COc1ccc(CN2CCC(c3nc4ccc(Cl)cc4[nH]3)CC2)cc1`, the inhibition is 7.72% (inactive).
